Some test systems named below: BTK; BUB1; CAMK1B; CAMK1D; CAMK1G; CAMK1; CAMK2A; CAMK2B; CAMK2D; CAMK2G.
Common to all, as to conditions: concentration: 1 μM, replicates: in singlicate; n = 1
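Also: KINOMEscan kinase panel screen.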

For `Cc1nccc(-c2c(-c3ccc(F)cc3)ncn2CCCN2CCOCC2)n1.Cl` [SB-282975], the “%Inh” value in the assay on BTK came to 6%; in the assay on BUB1 it was 0%; with CAMK1B it was 0%; with CAMK1D, 0%; in the assay with CAMK1G it was 0%; with CAMK1, 0%. Further, the “%Inh” value in the assay with CAMK2A was 0%; with CAMK2B, 0%; in the assay with CAMK2D, 7%; with CAMK2G it was 0%.
As to `Cn1cncc1C(=O)NC1CCN(c2ccnc(Nc3ccc(F)cc3)n2)C1` (centres unmarked) [GSK1379717], the “%Inh” value was determined as 0% in the assay with BTK; 32% with BUB1; 0% in the assay on CAMK1B; 22% with CAMK1D; 12% in the assay on CAMK1G; 16% in the assay with CAMK1. Further, the “%Inh” value with CAMK2A was 0%; in the assay with CAMK2B it was 0%; in the assay on CAMK2D, 24%; in the assay with CAMK2G, 32%.
On to `Cc1ccc(NC(=O)Nc2ccc(Cl)cc2)cc1-c1ccc(C(=O)Nc2ccncc2)cc1` [GSK1398472], for which the “%Inh” value is recorded as 0% with BTK; 43% in the assay on BUB1; 34% in the assay with CAMK1B; 13% in the assay on CAMK1D; 0% in the assay on CAMK1G; 10% in the assay with CAMK1. In addition, the “%Inh” value with CAMK2A is listed as 0%; in the assay with CAMK2B, 0%; in the assay with CAMK2D, 0%; in the assay with CAMK2G it was 13%.
With `CS(=O)(=O)Cc1ccc(Nc2nccc(-c3c(-c4cccc(NC(=O)C5CCCCC5)c4)nn4ncccc34)n2)cc1` [GSK350559], the “%Inh” value worked out at 0% in the assay with BTK; 98.7% with BUB1; 0% in the assay on CAMK1B; 0% in the assay on CAMK1D; 0% in the assay on CAMK1G; 0% in the assay with CAMK1. Besides, the “%Inh” value turned out to be 15% in the assay on CAMK2A, 8% in the assay on CAMK2B, 0% in the assay with CAMK2D and 0% in the assay on CAMK2G.
On to `CNC(=O)c1ccc(C)c(-n2c(C)cc(OCc3ccc(F)cc3F)c(Br)c2=O)c1`, for which the “%Inh” value in the assay on BTK, with BUB1, in the assay with CAMK1B, in the assay on CAMK1D, in the assay on CAMK1G and in the assay with CAMK1 was 0% in each case. Also, the “%Inh” value with CAMK2A, in the assay on CAMK2B, with CAMK2D and with CAMK2G was 0% in each case.
